Results: PubChem BioAssay AID1159580 (chemical genetic matrix, 2015)
Where “and” joins values, the source holds several entries; their conditions need not be identical. Identical values can stand only once. In all, about 5,500 compounds went through this assay and about 2,000 (36%) were called active. Another 18% or so got no clear call; they are omitted. Cut-off read from the data, not from the text of the source: active = normalized growth mostly below about 0.91 (no sharp cut-off); inconclusive = no clear call, values can overlap the other calls; inactive = mostly above about 0.92. This is one part of the list.

Assay: chemical genetic growth profiling, strain panel (AID 1159580);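 note: tested at 20 µM; growth read once vehicle control cultures reached saturation at 30 °C; 1 = growth at the plate median or of vehicle wells; lower values mean less growth of the strain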
Conditions: S. cerevisiae deletion strains, growth OD

Measured: normalized growth

COc1ccc2c(c1O)-c1c(OC)c(OC)cc3c1[C@H](C2)N(C)CC3
inactive: locus YAL021C, strain ccr4, active compounds read low 0.926 | locus YAL026C, strain drs2, active compounds read low 0.985 | locus YAL030W, strain snc1, active compounds read low 0.989 | locus YBL061C, strain skt5, active compounds read low 0.99 | locus YBR009C, strain hhf1, active compounds read low 1.01 | locus YBR021W, strain FUR4, active compounds read low 1.02 | locus YBR023C, strain chs3, active compounds read low 0.988 | locus YBR171W, strain sec66, active compounds read low 0.976 | locus YBR229C, strain ROT2, active compounds read low 1 | locus YBR231C, strain swc5, active compounds read low 0.991 | locus YBR279W, strain paf1, active compounds read low 0.978 | locus YCL011C, strain gbp2, active compounds read low 0.979 | locus YCL016C, strain dcc1, active compounds read low 0.983 | locus YCL029C, strain bik1, active compounds read low 1.04 | locus YCL061C, strain MRC1, active compounds read low 0.979 | locus YCL069W, strain vba3, active compounds read low 0.981 | locus YCR088W, strain abp1, active compounds read low 0.975 | locus YDL005C, strain med2, active compounds read low 0.982 | locus YDL035C, strain GPR1, active compounds read low 1.06 | locus YDL040C, strain nat1, active compounds read low 0.982 | locus YDL074C, strain BRE1, active compounds read low 1.1 | locus YDL101C, strain DUN1, active compounds read low 1.02 | locus YDL185W, strain tfp1, active compounds read low 1.03 | locus YDL192W, strain arf1, active compounds read low 1.03 | locus YDR001C, strain nth1, active compounds read low 0.982 | locus YDR069C, strain doa4, active compounds read low 0.989 | locus YDR101C, strain arx1, active compounds read low 1.03 | locus YDR137W, strain rgp1, active compounds read low 0.983 | locus YDR150W, strain NUM1, active compounds read low 1.01 | locus YDR159W, strain sac3, active compounds read low 1 | locus YDR162C, strain NBP2, active compounds read low 1.01 | locus YDR195W, strain ref2 0.991 | locus YDR297W, strain sur2, active compounds read low 0.974 | locus YDR318W, strain mcm21, active compounds read low 1.01 | locus YDR334W, strain swr1, active compounds read low 0.951 | locus YDR335W, strain msn5, active compounds read low 0.977 | locus YDR388W, active compounds read low 1.02 | locus YDR392W, strain spt3, active compounds read low 0.931 | locus YDR502C, strain sam2, active compounds read low 1.01 | locus YEL003W, strain gim4, active compounds read low 0.982 | locus YEL037C, strain rad23, active compounds read low 0.988 | locus YEL061C, strain CIN8 (second series), active compounds read low 0.987 | locus YEL061C, strain CIN8, active compounds read low 1.02 | locus YER015W, strain faa2, active compounds read low 0.991 | locus YER016W, strain bim1, active compounds read low 0.985 | locus YER110C, active compounds read low 1.01 | locus YER111C, strain swi4, active compounds read low 0.995 | locus YER155C, strain BEM2 (second series), active compounds read low 1.01 | locus YER155C, strain BEM2, active compounds read low 1 | locus YER167W, strain BCK2, active compounds read low 1.02 | locus YFR010W, strain ubp6, active compounds read low 0.987 | locus YGL078C, strain dbp3, active compounds read low 1.02 | locus YGL086W, strain mad1, active compounds read low 1.04 | locus YGL167C, strain pmr1, active compounds read low 0.999 | locus YGL173C, strain kem1, active compounds read low 0.975 | locus YGL227W, strain vid30, active compounds read low 0.989 | locus YGL240W, strain doc1, active compounds read low 0.996 | locus YGL248W, strain PDE1, active compounds read low 1.01 | locus YGL253W, strain hxk2, active compounds read low 1.01 | locus YGR135W, strain pre9, active compounds read low 1 | locus YGR252W, strain gcn5, active compounds read low 0.991 | locus YHR013C, strain ard1, active compounds read low 0.95 | locus YHR027C, strain rpn1, active compounds read low 0.988 | locus YHR030C, strain SLT2, active compounds read low 1.02 and 0.976 | locus YHR079C, strain IRE1 (second series), active compounds read low 1.01 | locus YHR079C, strain IRE1, active compounds read low 0.993 | locus YHR094C, strain hxt1, active compounds read low 1.01 | locus YHR129C, strain ARP1, active compounds read low 1.03 | locus YHR142W, strain chs7, active compounds read low 0.915 | locus YHR200W, strain rpn10, active compounds read low 1.04 | locus YIL066C, strain RNR3, active compounds read low 1.04 | locus YIL073C, strain SPO22, active compounds read low 1.1 | locus YIL125W, strain kgd1, active compounds read low 1.01 | locus YIR030C, strain dcg1, active compounds read low 1.01 | locus YJL092W, strain hpr5, active compounds read low 0.97 | locus YJL095W, strain BCK1 (second series), active compounds read low 0.995 | locus YJL095W, strain BCK1, active compounds read low 1.03 and 1.01 | locus YJL115W, strain asf1, active compounds read low 0.957 | locus YJL129C, strain trk1, active compounds read low 0.959 | locus YJL134W, strain LCB3, active compounds read low 1.01 | locus YJL154C, strain vps35, active compounds read low 0.982 | locus YJL164C, strain tpk1, active compounds read low 0.972 | locus YJL166W, strain qcr8, active compounds read low 0.987 | locus YJL168C, strain set2, active compounds read low 1.03 | locus YJL187C, strain SWE1 (second series), active compounds read low 1.03 | locus YJL187C, strain SWE1, active compounds read low 0.994 | locus YJR043C, strain POL32, active compounds read low 1.03 | locus YJR066W, strain TOR1, active compounds read low 0.947 | locus YKL009W, strain mrt4, active compounds read low 1.12 | locus YKL068W, active compounds read low 1 | locus YKL085W, strain MDH1 (second series), active compounds read low 1.01 | locus YKL085W, strain MDH1, active compounds read low 1.01 | locus YKL160W, strain elf1, active compounds read low 0.965 | locus YKR001C, strain vps1, active compounds read low 1.03 | locus YKR026C, strain gcn3, active compounds read low 0.981 | locus YKR091W, strain srl3, active compounds read low 0.975 | locus YLL001W, strain dnm1, active compounds read low 0.986 | locus YLL026W, active compounds read low 0.989 | locus YLL041C, strain sdh2, active compounds read low 0.975 | locus YLR027C, strain aat2, active compounds read low 0.987 | locus YLR039C, strain RIC1, active compounds read low 1.09 | locus YLR058C, strain SHM2, active compounds read low 1.01 | locus YLR102C, strain apc9, active compounds read low 1.02 | locus YLR113W, strain HOG1, active compounds read low 1 | locus YLR221C, strain rsa3, active compounds read low 0.981 | locus YLR258W, strain gsy2, active compounds read low 0.999 | locus YLR262C, strain YPT6 (second series), active compounds read low 0.972 | locus YLR262C, strain YPT6, active compounds read low 1.1 | locus YLR268W, strain sec22, active compounds read low 1.05 | locus YLR320W, strain mms22, active compounds read low 1.01 | locus YLR330W, strain CHS5, active compounds read low 1.02 | locus YLR342W, strain FKS1 (second series), active compounds read low 1.06 | locus YLR342W, strain FKS1, active compounds read low 0.986 | locus YLR357W, strain rsc2, active compounds read low 1 | locus YLR370C, strain arc18, active compounds read low 0.979 | locus YLR371W, strain rom2, active compounds read low 1.03 | locus YLR384C, strain iki3, active compounds read low 0.996 | locus YLR418C, strain cdc73, active compounds read low 1.02 | locus YML016C, strain PPZ1, active compounds read low 1.01 | locus YML032C, strain rad52, active compounds read low 1.02 | locus YML120C, strain ndi1, active compounds read low 0.966 | locus YML124C, strain tub3, active compounds read low 1 | locus YMR058W, strain fet3, active compounds read low 0.968 | locus YMR078C, strain ctf18, active compounds read low 1.02 | locus YMR125W, strain sto1, active compounds read low 0.99 | locus YMR129W, active compounds read low 1.01 | locus YMR205C, strain PFK2, active compounds read low 1.01 | locus YMR223W, strain ubp8, active compounds read low 0.994 | locus YMR231W, strain pep5, active compounds read low 0.987 | locus YMR307W, strain GAS1, active compounds read low 1.11 | locus YNL067W, strain RPL9B, active compounds read low 1.01 | locus YNL071W, strain lat1, active compounds read low 0.983 | locus YNL183C, strain NPR1, active compounds read low 0.954 | locus YNL209W, strain ssb2, active compounds read low 0.983 | locus YNL233W, strain BNI4, active compounds read low 1.01 | locus YNL248C, strain rpa49, active compounds read low 0.912 | locus YNL250W, strain rad50, active compounds read low 1.01 | locus YNL271C, strain bni1, active compounds read low 1.03 | locus YNL298W, strain CLA4, active compounds read low 1.01 | locus YNL307C, strain MCK1, active compounds read low 1.02 | locus YNL322C, strain KRE1 (second series), active compounds read low 0.974 | locus YNL322C, strain KRE1, active compounds read low 1.02 | locus YNR049C, strain mso1, active compounds read low 0.987 | locus YNR052C, strain pop2, active compounds read low 1.02 | locus YOL006C, strain TOP1, active compounds read low 1.21 | locus YOL012C, strain htz1 1.07 | locus YOL147C, strain pex11, active compounds read low 1.01 | locus YOR001W, strain rrp6, active compounds read low 0.955 | locus YOR061W, strain CKA2, active compounds read low 1.02 | locus YOR069W, strain VPS5, active compounds read low 1.01 | locus YOR070C, strain gyp1, active compounds read low 0.989 | locus YOR080W, strain dia2, active compounds read low 0.999 | locus YOR083W, strain WHI5, active compounds read low 0.943 | locus YOR106W, strain vam3, active compounds read low 0.945 | locus YOR136W, strain idh2, active compounds read low 1.02 | locus YOR144C, strain elg1, active compounds read low 1.01 | locus YOR184W, strain ser1, active compounds read low 1.06 | locus YOR231W, strain MKK1, active compounds read low 1 | locus YOR265W, strain rbl2, active compounds read low 0.984 | locus YOR270C, strain vph1, active compounds read low 0.964 | locus YOR290C, strain snf2, active compounds read low 0.99 | locus YOR316C, strain cot1, active compounds read low 1.04 | locus YPL051W, strain arl3, active compounds read low 0.973 | locus YPL078C, strain atp4, active compounds read low 0.926 | locus YPL106C, strain sse1, active compounds read low 0.972 | locus YPL240C, strain hsp82, active compounds read low 0.976 | locus YPL241C, strain CIN2, active compounds read low 1.01 | locus YPL256C, strain CLN2, active compounds read low 0.973 | locus YPR119W, strain clb2, active compounds read low 1 | locus YPR141C, strain kar3, active compounds read low 1 | locus YPR163C, strain tif3, active compounds read low 1.02 | locus YPR167C, strain met16, active compounds read low 1.04 | strain wtn01, active compounds read low 1.07
